# Only some compounds are listed: those with a hit (about 13% of all), similar ones and a draw of the others.
# USP28 inh: inhibitors of human USP28 deubiquitinase. purified USP28, Ub-rhodamine cleavage fluorescence, 30 min. inhibition, % at 25 µM. 47,000 compounds, 3% hits. AID 1645857
# USP30 block: inhibitors of human USP30 deubiquitinase. AID 1645860. inhibition, % at 25 µM. Q70CQ3. 47,000 compounds, 5.3% hits. purified USP30, Ub-rhodamine cleavage fluorescence
# USP8 block: human USP8 deubiquitinase inhibition; purified USP8, Ub-rhodamine cleavage fluorescence, 30 min; inhibition, % at 20 µM; 47,000 compounds, 4.2% hits
# USP17 block: human USP17-like deubiquitinase inhibition; A8MUK1; purified USP17, Ub-rhodamine cleavage fluorescence, 3 h; AID 1645855; inhibition, % at 50 µM; 47,000 compounds, 6.5% hits
# USP10 inh: human USP10 deubiquitinase inhibition. AID 1645856. 47,000 compounds, 1.1% hits. inhibition, % at 20 µM. Q14694. purified USP10, Ub-rhodamine fluorescence, 60 min
# Target sequence (Q14694 whole entry, looked up): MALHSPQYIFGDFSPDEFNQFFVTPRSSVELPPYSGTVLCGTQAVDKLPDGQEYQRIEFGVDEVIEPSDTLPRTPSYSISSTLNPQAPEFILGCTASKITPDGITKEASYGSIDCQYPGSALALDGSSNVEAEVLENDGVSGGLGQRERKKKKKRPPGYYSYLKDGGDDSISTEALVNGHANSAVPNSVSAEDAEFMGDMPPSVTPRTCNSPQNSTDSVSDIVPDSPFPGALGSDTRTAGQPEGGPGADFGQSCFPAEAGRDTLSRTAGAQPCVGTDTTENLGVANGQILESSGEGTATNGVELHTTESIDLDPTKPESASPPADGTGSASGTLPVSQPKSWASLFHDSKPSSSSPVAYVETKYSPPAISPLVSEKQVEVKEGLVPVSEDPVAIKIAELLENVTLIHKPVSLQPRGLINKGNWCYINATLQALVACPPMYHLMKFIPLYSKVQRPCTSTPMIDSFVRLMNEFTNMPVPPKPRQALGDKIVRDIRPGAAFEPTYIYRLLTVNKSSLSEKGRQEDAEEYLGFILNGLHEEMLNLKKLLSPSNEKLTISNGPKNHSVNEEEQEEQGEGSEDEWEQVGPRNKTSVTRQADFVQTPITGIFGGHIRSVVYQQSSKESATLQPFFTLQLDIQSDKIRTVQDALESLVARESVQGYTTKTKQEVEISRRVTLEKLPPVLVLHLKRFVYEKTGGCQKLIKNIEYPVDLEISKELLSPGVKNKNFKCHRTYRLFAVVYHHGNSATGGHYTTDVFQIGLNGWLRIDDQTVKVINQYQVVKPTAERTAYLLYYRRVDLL
# * marks the source's active call; other numbers are inactive results; . = no result given. Cut-off read from the data, not from the text of the source: active = inhibition above about 30%; inactive = the rest.
SMILES,USP28 inh,USP30 block,USP8 block,USP17 block,USP10 inh
Cn1c(-c2nnc(SCC(=O)Nc3ccccc3F)o2)cc2ccccc21,41*,82*,26,43*,7
Cc1ccc(NC(=O)Cn2cc(-c3nc(C4CC4)no3)ccc2=O)cc1C,1,-24,11,18,16
CC(Oc1ccc(Cl)cc1)C(=O)OCC(=O)Nc1ccc2[nH]c(=O)[nH]c2c1 (stereo unspecified),6,-17,-75,23,-5
O=C(NCc1ccc(Br)cc1)c1ccc(-c2cccnc2)nc1,30,55*,5,30,2
COCCn1c(SCC(=O)Nc2ccccc2C(F)(F)F)nnc1-c1c[nH]c2ccccc12,-10,-9,-13,-12,0
Cc1ccc(N(CC(=O)NCc2ccncc2)S(=O)(=O)c2ccccc2)c(C)c1,8,10,4,1,3
Cc1ccccc1NC(=O)CSc1nnc2ccc(C(=O)NCc3ccccc3)cn12,-4,3,45*,5,-1
CC(c1ccccc1)n1c(-c2ccc(F)cc2)nc2c(c(=O)c3ccccc3n2C)c1=O (stereo unspecified),13,27,32*,60*,-3
CC(Nc1ncnc2c1cnn2C)c1ccccc1 (stereo unspecified),2,9,18,4,1
Cc1ccccc1NC(=O)C(C)n1c(=O)cc(-c2ccccc2)c2c(C)nn(C)c21 (stereo unspecified),12,26,1,74*,4
CCN1C(SCc2ccc(F)cc2)=NS(=O)(=O)c2ccccc21,62*,14,-4,5,0
O=C(Cc1ccc([N+](=O)[O-])cc1)Nc1ccc(N2CCCCC2)cc1,-9,-17,-75,-26,3
Cn1cc2c(n1)C(COc1cccnc1)CN(C(=O)N1CCCC1)C2 (stereo unspecified),-7,-2,-6,-20,-4
COc1ccccc1NC(=O)NCc1nc(-c2ccc(C(F)(F)F)cc2)no1,9,46*,2,24,4
O=C(CNS(=O)(=O)c1cccs1)Nc1ccc2c(c1)OCCO2,18,-22,6,-2,-4
O=S(=O)(c1ccc(-c2ccco2)cc1)C1CCN(CCc2ccccn2)CC1,-12,-51,4,31*,-6
O=C(Nc1cc(S(=O)(=O)N2CCOCC2)ccc1N1CCCC1)c1cc(=O)[nH]c2ccccc12,-14,-79,-12,-11,-2
Cc1ccc(NC(=O)CCc2nnc(C(=O)Nc3ccccc3)s2)cc1C,0,-66,-14,39*,-9
CC(C)c1nc(CN2CCCC2Cn2cccn2)no1 (stereo unspecified),0,-27,-19,-13,-5
COc1ccc(CNc2nc(-c3ccccc3)nn2S(=O)(=O)c2ccc(C)cc2)cc1,12,30,-2,5,8
COc1ccc(S(=O)(=O)N2CCCC2)cc1C(=O)NCc1ccc2c(c1)OCO2,35*,25,4,5,2
Cc1ccc(CNC(=O)c2ccc3nn(CC(=O)Nc4ccccc4F)c(=O)n3c2)cc1,-15,-56,67*,6,23
CC(C)NC(=O)c1[nH]nc2c1COc1ccccc1-2,17,2,-14,-7,0
O=C1[C@@H]2CCCN2c2ncccc2N1Cc1c(Cl)cccc1Cl,-4,-15,-7,-6,-4
O=C(Nc1nc2ccccc2s1)c1cc2ccc3cccnc3c2[nH]1,.,.,25,58*,35*
SMILES,USP28 inh,USP30 block,USP8 block,USP17 block,USP10 inh
Cc1ccc2nc(CCc3ccc(NS(=O)(=O)c4cccc(Cl)c4C)cc3)[nH]c2c1,52*,5,-8,10,10
O=C(COc1ccc2ccc(=O)oc2c1)c1ccc2c(c1)OCCO2,-20,-179,2,43*,-3
COc1cccc(OC)c1C(=O)NCCS(=O)(=O)N1CCN(c2ncccn2)CC1,0,9,3,2,0
COC(=O)c1c(OC)cc2c(c1C)Oc1c(Cl)c(O)c(Cl)c(C)c1C(=O)O2,21,30*,-4,16,32*
O=c1[nH]c(-c2ccncc2)nc2c1CCN(Cc1ccc(Cl)cc1)C2,9,43*,12,28,0
O=C(Nc1ccc(Oc2cccc3cccnc23)cc1)c1cccs1,86*,-27,-138,-21,3
COc1ccc(-c2cc(C(=O)OCC(=O)Nc3cc(C)on3)c3ccccc3n2)cc1OC,-62,-222,-6,30*,-6
Cc1cc(NC(=O)COc2ccc3oc4ccccc4c3c2)no1,5,21,-2,78*,6
CN(Cc1nc2ccccc2n1CCCOc1ccccc1)C(=O)c1ccco1,1,2,6,1,-2
Cc1nc2ccccc2c2oc(C(=O)Nc3ccc4c(c3)OCCO4)cc12,22,-9,52*,0,-3
CCCOc1c(Br)cc(C(=O)Nc2ccccc2OC)cc1OC,11,10,6,16,4
O=C1CCCC2=C1C(c1ccc(Cl)cc1)n1c(nc3ccccc31)N2 (stereo unspecified),18,37*,13,21,-1
COc1ccc2c(c1)[nH]c1c(=O)n(Cc3ccccc3)cnc12,0,73*,12,71*,21
O=C(Nc1ccccc1Cl)c1ccn(COc2ccccc2F)n1,29,57*,35*,66*,5
O=C(COc1cccc(N2CCCC2=O)c1)NCc1ccc2c(c1)OCO2,7,4,7,4,7
COC(=O)c1sccc1NC(=O)c1cccs1,11,26,4,30*,7
Cc1nnc(SC(C)C(=O)Nc2ccc3[nH]c(=O)[nH]c3c2)n1Cc1ccccc1 (stereo unspecified),4,-27,-11,-6,0
Cc1ccc(Cn2cc(C(=O)O)c(S(=O)(=O)N3CCCCC3)n2)cc1,0,3,-123,-15,1
CCOc1ccc(NC(=O)Cn2c(=O)n(Cc3ccncc3)c(=O)c3ncccc32)cc1,22,12,17,20,-3
C/C(=C/C=C\C=C\Cc1cnco1)[C@@H](O)C(C)(C)C(=O)NC/C=C/C=C/[C@H](O)[C@H](C)C[C@@H]1OC(=O)[C@@]2(CO)N(C)C(=O)[C@H](C)[C@@]12O,-63,-235,-105,-42,-9
CCn1c(SCC(=O)c2c(C)[nH]c3ccccc23)nnc1-c1ccc2c(c1)OCCO2,41*,53*,-9,67*,10
Cc1ccccc1NC(=O)Nc1ccccc1OCc1cc(=O)n2ccccc2n1,20,42*,13,50*,11
COc1cc2ncnc(NCc3ccco3)c2cc1OC,1,6,-5,8,0
CCc1ccc(-n2c(=O)[nH]c3c(c2=O)C(C)(C)Cc2ccccc2-3)cc1,3,-1,18,37*,1

# Compound activity from PubChem BioAssay.
